This is a sample that favours compounds with a hit; in the whole collection about 6.2% have one here.
FMDV antiviral: blocks foot and mouth disease virus; FMDV antiviral cell-based qHTS; Potency, µM (top dose mostly 57.9 µM), actives largely listed as inhibitors; 1.2% of 410,000 active; AID 1159524; calls by dose curve; tested in HEK293T cells; note: read-out not given here; nearly all actives have a fitted effect of over 45% in size
Lassa entry inh: blocks Lassa virus binding to or entry into cells; Lassa virus pseudotype entry inhibition, cell reporter; Potency, µM (titrated, usually from 37.9 µM), hits mostly inhibitors; 1.2% of 300,000 active; calls by dose curve; tested in HEK293 cells; note: nearly all actives have a fitted effect of over 50% in size
Marburg entry inh: blocks Marburg virus binding to or entry into cells. 1.8% of 300,000 active. Potency, µM (top dose mostly 37.8 µM), most hits filed as inhibitors. AID 540276. Marburg virus pseudotyped entry inhibition, cell reporter; calls by dose curve; tested in HEK293 cells
HCMV antiviral: human cytomegalovirus inhibition; HFF cells, HCMV-luciferase reporter, 72 h; active compounds read low; activity change, negative = inhibition, % at 57.5 µM; AID 1259415; 4.5% of 410,000 active; in the data active = activity change below about -60%; inconclusive = no clear call, values can overlap the other calls; inactive = above about -39%
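Human foreskin fibroblasts infected with luciferase-reporter HCMV at MOI 1 PFU/cell, compounds at two doses. Luciferase measured 72 h post infection; normalized to buffer-only basal and Salinomycin (10uM) controls.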
Large screens that a line does not name were inactive.

Cc1ccc(-c2ccc(/C=N\NC(=O)c3cc4c(ccc5ccccc54)o3)o2)cc1[N+](=O)[O-]	Lassa entry inh inconclusive, HCMV antiviral -95
Cc1ccc(-c2nc3ccccc3[nH]2)cc1NC(=O)COc1ccccc1[N+](=O)[O-]	Lassa entry inh inconclusive, HCMV antiviral -88
CC1CCN(C(=O)c2ccc3c(c2)N(Cc2ccccc2)C(=O)c2ccccc2S3(=O)=O)CC1	Marburg entry inh inconclusive, HCMV antiviral -61
CC(CCl)OC(C)CCl (configuration not stated)	HCMV antiviral -74 (no result: Lassa entry inh, Marburg entry inh)
CCOc1ccccc1NC(=O)C1CCCN1S(=O)(=O)c1ccc2nc(-c3ccccc3)[nH]c2c1 (configuration not stated)	Lassa entry inh inconclusive, HCMV antiviral inconclusive (no result: Marburg entry inh)
Cc1c(/C=N\NC(=O)C2COc3ccccc3O2)c2ccccc2n1C (configuration not stated)	Lassa entry inh inconclusive, HCMV antiviral -86
O=C(c1cccc(F)c1)N1CCC2(CC1)CN(Cc1ccccc1)C2	none (no result: Lassa entry inh, Marburg entry inh, HCMV antiviral)
CCOc1ccc(CNC(=O)CN2C(=O)C3CCCCN3c3ccc(C(=O)N4CCCC4)cc32)cc1 (configuration not stated)	none (no result: Marburg entry inh)
CCN(CC)C(=O)CSC1=C(C#N)[C@H](c2ccco2)C(C(=O)OCCOC)=C(C)N1	none (no result: FMDV antiviral, Lassa entry inh, HCMV antiviral)
CC1=Nc2ccccc2N=C(NC(=O)CSC(=S)N2CCN(C)CC2)C1c1ccccc1 (configuration not stated)	Marburg entry inh inconclusive
CCOc1ccc(Sc2cc(C(=O)NCCc3ccc(OC)c(OC)c3)c3ccccc3n2)cc1	FMDV antiviral 14µM (no result: Marburg entry inh)
COc1ccc(NC(=S)N(CCN2CCOCC2)Cc2ccccc2F)cc1	Lassa entry inh inconclusive, Marburg entry inh inconclusive
CC(C)Cn1c(N)c(C(=O)CSc2ccc3c(c2)OCCO3)c(=O)n(C)c1=O	FMDV antiviral 11µM, Lassa entry inh inconclusive, Marburg entry inh inconclusive, HCMV antiviral -94
CC1=CC[C@@H](COc2ccccc2)O[C@@]2(C1)C(=O)N(Cc1ccccc1C(F)(F)F)c1cccc(Br)c12	none (no result: FMDV antiviral, Lassa entry inh, HCMV antiviral)
Cc1cccc(NCc2ccc(O)c3ncccc23)c1C	Lassa entry inh inconclusive, Marburg entry inh inconclusive, HCMV antiviral -96
CCCN1C/C(=C/c2ccc3c(c2)OCO3)C(=O)/C(=C/c2ccc3c(c2)OCO3)C1	FMDV antiviral 18µM, Lassa entry inh inconclusive, Marburg entry inh inconclusive
COCCNC(=O)[C@H]1[C@H](CO)[C@H]2Cn3c(ccc(-c4ccc(F)cc4)c3=O)[C@@H]1N2C(=O)NC(C)C	none (no result: FMDV antiviral, Lassa entry inh, Marburg entry inh)
Cc1c(NN=C(C#N)C#N)c(=O)n(-c2ccccc2)n1C	FMDV antiviral 14.1µM
Cc1csc2nc(-c3cccc(NC(=O)c4c(F)cccc4F)c3)cn12	none (no result: Marburg entry inh)
Cc1ccc(NC(=O)c2ccc(CN3CCc4ccccc4C3)cc2)cc1	Lassa entry inh inconclusive, Marburg entry inh inconclusive, HCMV antiviral -79
CN=c1sc(C(=O)Nc2cccc(Cl)c2)cc(=O)n1C	Lassa entry inh inconclusive, Marburg entry inh inconclusive, HCMV antiviral -66
Cc1cccc2nc(COc3ccc(Cl)c4cccnc34)cn12	Lassa entry inh inconclusive, HCMV antiviral -80.3
CCOc1ccc(-c2noc(CSc3nnc(-c4ccccc4)n3-c3ccccc3)n2)cc1	FMDV antiviral inconclusive
CC(C)NC(=O)C1C(c2ccccc2)=Nc2ccccc2N1C(=O)c1cc(Cl)cc(Cl)c1 (configuration not stated)	none (no result: Lassa entry inh, Marburg entry inh)
O=C(CSc1n[nH]c(-c2ccc(S(=O)(=O)NC3CCCCC3)cc2)n1)N1CCCC1	Lassa entry inh inconclusive, HCMV antiviral -61.2 (no result: FMDV antiviral)
O=C(CCCCCNC(=O)N1CCn2c1nc1ccccc12)N[C@@H](C(=O)O)c1ccccc1	none (no result: Lassa entry inh, Marburg entry inh)
O=C(Cc1cccs1)NC1CC(=O)N(c2ccc(F)cc2)C1 (configuration not stated)	none (no result: Marburg entry inh)
CC(C)(C)c1nn2cnnc2n(/N=C/c2cccc3ccccc23)c1=O	FMDV antiviral 28µM
O=C(Cn1ncc2c3ccccc3n(Cc3ccccc3F)c2c1=O)NCCCc1ccccc1	none
CC(=O)Oc1ccc2c(=O)oc(-c3ccccc3)nc2c1	none
O=C(Nc1ccc([N+](=O)[O-])cc1)c1ccccc1	Marburg entry inh inconclusive
C=CCn1c(O)c(N=NC(=S)Nc2cccc(OC)c2)c2ccccc21	Lassa entry inh inconclusive, Marburg entry inh inconclusive, HCMV antiviral -75.9
CCc1ccccc1N1C(=O)N(Cc2cccc(Cl)c2)c2ccccc2S1(=O)=O	FMDV antiviral inconclusive, HCMV antiviral -105 (no result: Marburg entry inh)
COCCn1c(=O)c(C)nc2cnc(Oc3ccccc3)nc21	none (no result: Lassa entry inh, Marburg entry inh, HCMV antiviral)
c1ccc(CNc2nc(-c3ccccn3)nc3ccccc23)cc1	FMDV antiviral inconclusive, Lassa entry inh inconclusive, Marburg entry inh inconclusive, HCMV antiviral -97.1
CCCN1Cc2cccc(C(=O)Nc3cc(Cl)ccc3C)c2C1=O	none
CN(C(=O)COC(=O)/C=C/c1cccc([N+](=O)[O-])c1)C1CCS(=O)(=O)C1 (configuration not stated)	Marburg entry inh 3.55µM
CCCC[C@@H]1CN2[C@H](c3ccc(Br)cc3)[C@H](C)CC[C@H]2C(=O)O1	none (no result: FMDV antiviral, Lassa entry inh, HCMV antiviral)
CCOC(=O)N1CCN(C(=O)CCN2C(=O)/C(=C\c3ccc(OC)c(OC)c3)SC2=S)CC1	none (no result: Lassa entry inh, Marburg entry inh)
Cc1cnc(-n2ncc(C(=O)NC(C)(C)CO)c2-c2cccs2)nc1-c1ccc(F)cc1	none (no result: Lassa entry inh, Marburg entry inh, HCMV antiviral)
CSc1ccc(CN(C)C(=O)c2cc(=O)[nH]c3ccccc23)cc1	FMDV antiviral 2.8µM
Cc1ccc(Nc2nc(N)nc(CCl)n2)c(C)c1	HCMV antiviral -103 (no result: Lassa entry inh, Marburg entry inh)
COc1cccc(NC(=O)c2sc3nc(C)c(C(=O)Nc4ccc(C)cc4C)c(-c4cccs4)c3c2N)c1	Lassa entry inh inconclusive, HCMV antiviral inconclusive
COc1ccc(OC)c(NC(=O)COC(=O)c2c3c(nc4ccccc24)CCCC3)c1	FMDV antiviral inconclusive, Lassa entry inh 21µM, Marburg entry inh 5.2µM
COc1ccccc1NNC(=O)c1cc(C(C)(C)C)nn1Cc1ccccc1	Lassa entry inh inconclusive, Marburg entry inh inconclusive
COc1cc(C(O)c2nc(-c3cc4ccccc4o3)cs2)ccc1F (configuration not stated)	HCMV antiviral -76.6 (no result: Lassa entry inh, Marburg entry inh)
CN(Cc1ccccc1)C(=O)c1ccc(Nc2nc(C(N)Cc3ccc(C(F)(F)F)cc3)cs2)nc1 (configuration not stated)	HCMV antiviral -98 (no result: Lassa entry inh, Marburg entry inh)
Cc1ccc(NC(=O)Nc2cccn(Cc3c(F)cccc3Cl)c2=O)cc1	none (no result: Lassa entry inh, Marburg entry inh)
CS(=O)(=O)c1ccccc1C(=O)Nc1ccccc1Cc1ccccc1	Lassa entry inh inconclusive
CCn1c(=O)c2sccc2n2c(CCCC(=O)N3CCN(c4cc(C)ccc4C)CC3)nnc12	FMDV antiviral inconclusive, HCMV antiviral inconclusive (no result: Marburg entry inh)
Cc1cccc(C(=O)NC(NCCc2ccccc2)C(Cl)(Cl)Cl)c1 (configuration not stated)	FMDV antiviral inconclusive, Lassa entry inh inconclusive, Marburg entry inh inconclusive, HCMV antiviral -71.3
CN(CC(=O)Nc1ccc(F)cc1)C(=O)c1ccncc1	HCMV antiviral -72.5

High-throughput results deposited in PubChem BioAssay by National Center for Advancing Translational Sciences (NCATS).
